This note sets out measurements from PubChem BioAssay (Tox21).

Test [1] deals with Thyrotropin receptor (Homo sapiens) (UniProt P16473). As to the kind of experiment: qHTS assay to identify small molecule antagonists of the thyroid stimulating hormone receptor (TSHR) signaling pathway (AID 1259385; calls by dose curve; also: nearly all actives have a fitted effect of over 20% in size). An outline of the steps: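 TSHR-HEK293 cells were plated and held 18 h at 37C/5% CO2, then given compound plus Ro20-1724 and stimulated with TSH at 1.5 ng/mL final. After 30 min at room temperature, cAMP was detected with cAMP-d2/anti-cAMP-cryptate (1 h) by fluorescence.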

Test [2] in a line: qHTS assay to identify small molecule agonists of the estrogen receptor alpha (ER-alpha) signaling pathway in the presence of an antagonist - cell viability counter screen (AID 1259386).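 Also: series mostly up to about 92 µM; cells exposed to compounds for 22 h at 37 °C before the viability read; nearly all actives have a fitted effect of over 30% in size.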 An outline of the steps: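 Using estrogen-depleted VM7Luc4E2 cells, the 15-concentration compound series was applied together with 10.0nM ICI-182,780 and incubated 22hr at 37C/5% CO2. Cell viability was then scored by CellTiter-Fluor.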

Test [3] has as its target Progesterone receptor (Homo sapiens) (UniProt P06401). The test is described as follows: qHTS assay to identify small molecule agonists of the progesterone receptor (PR) signaling pathway (AID 1346784; calls by dose curve; also: nearly all actives have a fitted effect of over 30% in size). An outline of the steps:
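Agonist mode, quantitative HTS format in a HEK 293T line expressing a UAS-controlled beta-lactamase reporter; 16 hr compound exposure at 37C in 2% charcoal-stripped FBS, then LiveBLAzer B/G FRET fluorescence.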

Test [4] has the same target. The test is described as follows: qHTS assay to identify small molecule antagonists of the progesterone receptor (PR) signaling pathway (AID 1346795; active = well fitted inhibition curve with a large enough effect in the signal ratio in the repeat runs, not every such curve was filed as active; the % refers to the signal ratio; also: potency is read from the fitted curve at half-maximal effect). An outline of the steps:
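HEK293T PR-UAS-bla reporter cells in charcoal-stripped serum (2%) received compound after a 6 hr settling period, followed by R5020 agonist at 1 nM final; 16 hr incubation preceded the FRET substrate step and fluorescence measurement.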

Test [5] is described as follows: qHTS assay to identify small molecule antagonists of the progesterone receptor (PR) signaling pathway - cell viability counter screen (AID 1346798). Also: series mostly up to about 92 µM; nearly all actives have a fitted effect of over 50% in size. The method in brief:
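Same-well multiplex: after 16 hr at 37C with compound and R5020 stimulation, HEK293T cells carrying a UAS-bla reporter received LiveBLAzer substrate (2 hr RT), then CellTiter-Glo (30 min RT) for luminescent viability.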

Test [6] is described as follows: qHTS assay to identify small molecule antagonists of the TGF-beta/Smad signaling pathway - cell viability counter screen (AID 1346824). Also: nearly all actives have a fitted effect of over 50% in size. The method in brief:
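SBE-bla HEK 293T cells were plated overnight at 37 C, then given compounds in DMSO plus TGF-beta1 (added as 0.25 ng/mL solution) for 5 hr. After the bla read, CellTiter-Glo was added to the same wells and luminescence read after 30 min at room temperature.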

A short description of test [7]: qHTS assay to identify small molecule agonists of the TGF-beta/Smad signaling pathway - cell viability counter screen (AID 1346829). Also: top concentration of the series differs between compounds; nearly all actives have a fitted effect of over 45% in size. The method in brief:
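Same-well cytotoxicity: CellTiter-Glo added after the 2 hr room-temperature beta-lactamase substrate step, luminescence measured 30 min later; cells had 5 hr of compound at 37 C.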

Test [8] in a line: qHTS assay to identify small molecule agonists of the TGF-beta/Smad signaling pathway (AID 1346859; active = well fitted activation curve with a large enough effect in the signal ratio in the repeat runs, not every such curve was filed as active; the % refers to the signal ratio; also: series mostly up to about 77 µM). The method in brief: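 Smad-responsive beta-lactamase reporter cells (HEK 293T) received compounds from DMSO stocks after overnight attachment, were incubated 5 hr, then treated 2 hr with FRET substrate before dual-emission fluorescence measurement (405 nm excitation).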
Test [9] is described as follows: Caspase-3/7 induction in HepG2 cells by small molecules, qHTS assay (AID 1346978). Also: nearly all actives have a fitted effect of over 15% in size. An outline of the steps:
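Wild-type HepG2 cells (2,000/well) were settled 5 h at 37 C, 5% CO2, then exposed to compounds in DMSO for 17 h. Caspase-3/7 activity was read by luminescence 30 min after adding Caspase-Glo 3/7 reagent at room temperature.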

Test [10] in a line: Caspase-3/7 induction in CHO-K1 cells by small molecules, qHTS cell viability counter screen (AID 1346979). Also: nearly all actives have a fitted effect of over 35% in size. Also: potency is read from the fitted curve at half-maximal effect. An outline of the steps:
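In the same wells as the caspase read, viability of compound-treated wild-type CHO-K1 cells was assessed using CellTiter-Fluor, added after 16hr at 37C and measured by fluorescence following 1hr further incubation.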

Test [11] can be described thus: Caspase-3/7 induction in CHO-K1 cells by small molecules, qHTS assay (AID 1346980). Also: nearly all actives have a fitted effect of over 15% in size. An outline of the steps:
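Wild-type cells were seeded at 1,500 per well and settled 5 hr at 37 C, 5% CO2, then exposed to DMSO-dissolved compounds for 17 hr. Caspase-Glo 3/7 reagent was added, and luminescence was read after 30min at room temperature.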

For test [12], the target named is Nuclear receptor subfamily 1 group I member 2 (Homo sapiens) (UniProt O75469). As to the kind of experiment: Human pregnane X receptor (PXR) small molecule agonists, qHTS assay (AID 1346982). Also: nearly all actives have a fitted effect of over 35% in size. Also: potency is read from the fitted curve at half-maximal effect. An outline of the steps: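 Tox21 qHTS; PXR-Luc HepG2; compounds pinned from DMSO; 24 hr, 37 C; ONE-Glo luciferase detection, 30 min room temperature.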
For test [13], the target named is Cytochrome P450 2D6 (Homo sapiens) (UniProt P10635). The test is described as follows: Cytochrome P450 Family 2 Subfamily D Member 6 (CYP2D6) small molecule antagonists: luciferase reporter qHTS assay (AID 1671196). Also: nearly all actives have a fitted effect of over 50% in size. Also: potency is read from the fitted curve at half-maximal effect. An outline of the steps:
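Room-temperature luminescent CYP2D6 activity assay: compound preincubated 10 min with enzyme–substrate mix, NADPH-initiated reaction 1 h, detection reagent 20 min before reading.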

Test [14] deals with Thyrotropin-releasing hormone receptor (Homo sapiens) (UniProt P34981). The test is described as follows: qHTS assay to identify small molecule antagonists of the thyrotropin-releasing hormone receptor (TRHR) signaling pathway (AID 1346877; active = well fitted inhibition curve with a large enough effect in the repeat runs, not every such curve was filed as active; also: series mostly up to about 51 µM). An outline of the steps: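 Calcium signal in dye-loaded TRHR/HEK293 cells; compounds added 5 min before TRH (1 nM final); fluorescence monitored 3 min at 1 s steps.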

The target is the same in test [15]. The test is described as follows: qHTS assay to identify small molecule agonists of the thyrotropin-releasing hormone receptor (TRHR) signaling pathway (AID 1346891; calls by dose curve;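 also: HEK293 cells expressing TRHR with calcium dye readout; series mostly up to about 58 µM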). An outline of the steps: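 Agonist-mode calcium mobilisation screen: TRHR-transfected HEK293 cells cultured overnight (18 h), dye-loaded for 2 h at 37 °C, exposed to compounds, and monitored by fluorescence for 3 min.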

Test [16] can be described thus: Human pregnane X receptor (PXR) small molecule agonists, qHTS cell viability counter screen (AID 1346977). Also: nearly all actives have a fitted effect of over 50% in size. The method in brief:
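Measures live-cell protease fluorescence (CellTiter-Fluor) in PXR-Luc HepG2 cells treated 24hr with compounds at 37C. Cells had 5hr to attach before pin transfer of DMSO solutions.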

Test [17] can be described thus: Caspase-3/7 induction in HepG2 cells by small molecules, qHTS cell viability counter screen (AID 1346981). Also: series mostly up to about 92 µM; nearly all actives have a fitted effect of over 30% in size. The method in brief:
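After a 5-hr attachment period at 37 C and 5% CO2, wild-type HepG2 cells received compounds in DMSO. Sixteen hours later CellTiter-Fluor was dispensed and the fluorescent signal quantified after a further hour.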

A short description of test [18]: qHTS assay to identify small molecule agonists of the progesterone receptor (PR) signaling pathway - cell viability counter screen (AID 1346799; calls by dose curve; also: nearly all actives have a fitted effect of over 45% in size). An outline of the steps:
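Counter screen for cytotoxicity: compound-treated PR-UAS-bla HEK293T cells (16 hr, 37C, 5% CO2) were assayed with CellTiter-Glo, luminescence measured after 30 min at room temperature.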

In test [19] the target is Nuclear receptor subfamily 1 group I member 2 (Homo sapiens) (UniProt O75469). As to the kind of experiment: CYP3A4 induction through human pregnane X receptor (PXR) by small molecules, qHTS assay (AID 1346984). Also: nearly all actives have a fitted effect of over 40% in size. The method in brief:
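Cells (DPX-2; HepG2 with PXR element plus CYP3A4-promoter luciferase) settled 5hr, then were treated 24hr at 37C. A 3hr, 3uM-final Luciferin-IPA step preceded luminescence measurement with One-Glo.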

The target is the same in test [20]. The test is described as follows: Human pregnane X receptor (PXR) activation by small molecules, qHTS assay (AID 1346985). Also: nearly all actives have a fitted effect of over 40% in size. The method in brief:
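DPX-2 cells (HepG2 co-transfected with a PXR response element and a CYP3A4-promoter luciferase construct) were seeded at 2,000 per well, rested 5 hr at 37C, then exposed to DMSO-dissolved compounds for 24 hr. Activation was read as luciferase luminescence.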

Where “and” joins values, the source holds several entries; their conditions need not be identical. Identical values can stand only once. Records with an inconclusive call do not appear. Some structures have more than one record in an assay (separate samples or runs), and their calls can disagree. Calls of active or inactive are those of the source. Unless noted, calls follow the shape of the dose curve; as a rule, active = well fitted curve in the direction sought with a large enough effect in the repeat runs; inconclusive = weak or mixed curves; inactive = no such curve, though single readings can be large; an effect the other way counts as inactive or inconclusive.

Sequence of Thyrotropin receptor (Homo sapiens) (P16473 whole entry, looked up): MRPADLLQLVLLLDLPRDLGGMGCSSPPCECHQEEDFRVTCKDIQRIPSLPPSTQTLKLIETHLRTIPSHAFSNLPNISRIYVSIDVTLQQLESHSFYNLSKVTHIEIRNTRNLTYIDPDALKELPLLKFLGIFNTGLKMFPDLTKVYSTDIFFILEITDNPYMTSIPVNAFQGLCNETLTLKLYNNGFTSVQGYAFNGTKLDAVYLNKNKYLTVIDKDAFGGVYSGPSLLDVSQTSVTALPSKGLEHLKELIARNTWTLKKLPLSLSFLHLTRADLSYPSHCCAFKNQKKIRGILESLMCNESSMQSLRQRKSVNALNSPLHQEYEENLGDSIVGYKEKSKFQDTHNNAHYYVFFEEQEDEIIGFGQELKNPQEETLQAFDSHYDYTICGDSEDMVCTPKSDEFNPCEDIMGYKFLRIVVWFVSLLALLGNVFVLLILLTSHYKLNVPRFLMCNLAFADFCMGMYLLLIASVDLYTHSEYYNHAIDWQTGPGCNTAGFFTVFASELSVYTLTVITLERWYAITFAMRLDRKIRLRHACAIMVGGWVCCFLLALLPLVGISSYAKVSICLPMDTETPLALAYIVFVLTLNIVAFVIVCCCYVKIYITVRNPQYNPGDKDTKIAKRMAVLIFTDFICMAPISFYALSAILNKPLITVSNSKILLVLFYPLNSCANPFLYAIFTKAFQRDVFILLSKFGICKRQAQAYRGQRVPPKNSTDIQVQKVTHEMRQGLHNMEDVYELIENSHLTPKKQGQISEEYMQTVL
Sequence of Thyrotropin-releasing hormone receptor (Homo sapiens) (P34981 whole entry, looked up): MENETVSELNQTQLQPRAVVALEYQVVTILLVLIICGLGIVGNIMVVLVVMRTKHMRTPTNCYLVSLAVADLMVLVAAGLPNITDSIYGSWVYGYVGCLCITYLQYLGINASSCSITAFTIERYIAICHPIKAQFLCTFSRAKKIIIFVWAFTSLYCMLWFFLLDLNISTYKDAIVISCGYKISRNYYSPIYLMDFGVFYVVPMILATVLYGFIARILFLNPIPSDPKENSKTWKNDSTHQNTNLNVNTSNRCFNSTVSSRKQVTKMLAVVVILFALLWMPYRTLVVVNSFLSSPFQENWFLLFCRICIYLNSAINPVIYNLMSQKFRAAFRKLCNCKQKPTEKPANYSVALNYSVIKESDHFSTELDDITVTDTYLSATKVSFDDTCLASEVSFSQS
Sequence of Progesterone receptor (Homo sapiens) (P06401 whole entry, looked up): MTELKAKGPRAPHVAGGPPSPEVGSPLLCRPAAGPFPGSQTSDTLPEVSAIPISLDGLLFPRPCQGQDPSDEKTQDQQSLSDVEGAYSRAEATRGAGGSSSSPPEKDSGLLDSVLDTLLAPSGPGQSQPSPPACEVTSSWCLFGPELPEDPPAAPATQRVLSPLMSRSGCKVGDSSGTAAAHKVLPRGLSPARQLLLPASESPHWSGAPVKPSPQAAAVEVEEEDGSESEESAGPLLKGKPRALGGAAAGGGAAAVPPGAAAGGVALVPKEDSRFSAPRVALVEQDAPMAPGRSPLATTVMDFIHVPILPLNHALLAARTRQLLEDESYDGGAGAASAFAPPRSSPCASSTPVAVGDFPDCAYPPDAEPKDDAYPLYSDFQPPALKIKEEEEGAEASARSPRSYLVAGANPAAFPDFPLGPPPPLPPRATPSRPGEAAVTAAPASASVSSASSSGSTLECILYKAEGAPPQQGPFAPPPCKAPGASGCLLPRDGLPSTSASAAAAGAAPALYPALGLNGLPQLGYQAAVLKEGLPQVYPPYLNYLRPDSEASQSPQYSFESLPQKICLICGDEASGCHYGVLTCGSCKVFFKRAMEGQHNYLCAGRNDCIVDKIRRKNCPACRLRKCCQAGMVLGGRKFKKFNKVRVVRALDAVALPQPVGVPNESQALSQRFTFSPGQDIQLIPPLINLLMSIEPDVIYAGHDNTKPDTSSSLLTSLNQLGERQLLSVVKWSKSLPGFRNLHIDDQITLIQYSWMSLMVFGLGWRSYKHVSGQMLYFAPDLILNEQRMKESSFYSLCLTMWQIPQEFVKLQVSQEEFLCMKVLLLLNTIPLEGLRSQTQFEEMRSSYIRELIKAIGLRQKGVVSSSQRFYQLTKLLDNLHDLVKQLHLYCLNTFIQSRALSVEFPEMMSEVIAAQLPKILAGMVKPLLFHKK
Sequence of Cytochrome P450 2D6 (Homo sapiens) (P10635 whole entry, looked up): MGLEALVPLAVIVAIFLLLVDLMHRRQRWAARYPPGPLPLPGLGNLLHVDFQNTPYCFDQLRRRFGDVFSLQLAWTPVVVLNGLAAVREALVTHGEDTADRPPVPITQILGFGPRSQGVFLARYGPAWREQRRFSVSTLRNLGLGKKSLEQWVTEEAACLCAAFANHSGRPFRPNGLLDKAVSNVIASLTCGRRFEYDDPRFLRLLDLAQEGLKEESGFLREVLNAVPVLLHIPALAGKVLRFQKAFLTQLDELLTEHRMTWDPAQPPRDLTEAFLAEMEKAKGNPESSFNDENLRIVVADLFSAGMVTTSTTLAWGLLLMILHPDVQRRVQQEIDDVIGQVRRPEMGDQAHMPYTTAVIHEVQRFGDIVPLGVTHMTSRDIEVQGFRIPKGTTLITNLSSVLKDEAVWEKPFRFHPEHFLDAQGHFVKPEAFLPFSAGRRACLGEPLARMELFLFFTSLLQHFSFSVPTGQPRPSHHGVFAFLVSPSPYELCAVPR
Sequence of Nuclear receptor subfamily 1 group I member 2 (Homo sapiens) (O75469 whole entry, looked up): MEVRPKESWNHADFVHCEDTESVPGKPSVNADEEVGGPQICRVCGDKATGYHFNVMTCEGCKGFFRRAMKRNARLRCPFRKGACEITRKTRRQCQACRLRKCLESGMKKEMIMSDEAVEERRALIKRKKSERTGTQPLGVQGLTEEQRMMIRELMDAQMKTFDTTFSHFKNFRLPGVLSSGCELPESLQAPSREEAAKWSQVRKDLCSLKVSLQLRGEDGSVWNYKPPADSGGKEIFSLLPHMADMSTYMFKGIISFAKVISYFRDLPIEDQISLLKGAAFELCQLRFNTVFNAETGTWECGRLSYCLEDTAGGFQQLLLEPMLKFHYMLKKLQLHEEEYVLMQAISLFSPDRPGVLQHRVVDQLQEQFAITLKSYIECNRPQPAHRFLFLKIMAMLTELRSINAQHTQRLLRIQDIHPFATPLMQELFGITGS

As to `Cc1c(N(C)C)c(=O)n(-c2ccccc2)n1C`, the compound was classed as inactive in test [1], in [8] and in test [11]. The Potency entry in test [2], in test [3], in test [4], in [5], in [6] and in test [7] was “inactive” each time. Moreover, the Potency entry in test [9], in test [10] and in test [13] was “inactive” throughout. Also, in [12], the Potency was 55.4 µM (active) and inactive.

Consider `C=C(C)C(N)=O`, for which the compound was called inactive in test [1], in [8], in [14] and in test [11]. The Potency result in [2], in test [3], in test [4], in [6], in [7] and in test [15] was “inactive” in each case. The Potency entry in [16], in [9], in test [10], in [17], in test [12] and in test [13] was “inactive” in each case.

As for `OC[C@@H](O)[C@@H](O)[C@H](O)[C@H](O)CO`, the call in test [1], in test [8] and in test [11] was inactive. The Potency entry in [2], in [3], in test [4], in test [18], in [6] and in test [7] was “inactive” each time. In addition, the Potency result in test [16], in test [9], in test [10], in [17], in test [12] and in test [19] was “inactive” in each case. Also, the Potency result in test [20] and in [13] was “inactive” each time.

For `c1ccc2[nH]c(-c3cscn3)nc2c1`, the outcome in test [1], in [8], in test [14] and in test [11] was inactive. The Potency result in [2], in test [3], in test [4], in test [18], in test [6] and in test [7] was “inactive” throughout. In addition, the Potency entry in test [15], in test [16], in test [9], in [10] and in [17] was “inactive” each time. Further, the Potency is 30.8 µM (active) and 770 nM (active) and 6.68 µM (active) in test [12]; 39.9 µM (active) and 38.9 µM (active) in test [13].

`O=c1c(-c2ccc(O)cc2)coc2cc(O)cc(O)c12`: the outcome in test [1], in test [8] and in test [11] was inactive. Also, the Potency entry in [2], in [3], in test [5], in test [6], in test [7] and in test [16] was “inactive” in each case. The Potency entry in [9] and in test [13] was “inactive” throughout. The Potency in [4] was 23.9 µM (active) and 17.2 µM (active) and 13.3 µM (active); in [10] it was 60.1 µM (active) and 48.6 µM (active); in test [12], 47.7 µM (active) and 30.6 µM (active) and 29.8 µM (active).

Consider `CC(C)(C)NCC(O)c1ccc(O)c(CO)c1` (stereo not drawn), for which the result in [1], in [8], in [14] and in [11] was inactive. In addition, the Potency entry in [2], in [3], in test [4], in test [6], in [7] and in [15] was “inactive” throughout. In addition, the Potency entry in test [16], in [9], in test [10], in test [12] and in test [13] was “inactive” throughout.

`NC(=O)c1ccc([N+](=O)[O-])cc1Cl`: the outcome in [1], in test [8], in test [14] and in test [11] was inactive. Also, the Potency entry in [2], in test [3], in test [4], in [6], in test [7] and in test [15] was “inactive” throughout. The Potency entry in [16], in test [9], in [10], in [17], in [12] and in [19] was “inactive” in each case. Further, the Potency result in test [20] and in test [13] was “inactive” throughout.

Turning to `COc1ccccc1O`, the result in test [1], in test [8], in [14] and in test [11] was inactive. The Potency entry in test [2], in [3], in test [4], in test [6], in test [7] and in test [15] was “inactive” throughout. In addition, the Potency result in test [16], in [9], in [10], in test [17], in test [12] and in [19] was “inactive” each time. The Potency result in test [20] and in test [13] was “inactive” throughout.
